Laboratory results reported in PubChem BioAssay (NCATS).
Results filed as inconclusive are left out. A number with no mark means an inactive call. The call rests on the fitted dose curve; in most records, active means well fitted inhibition curve with a large enough effect; inconclusive means small, poorly fitted or top-dose-only effect; inactive means no such curve, though single readings can be large or run the other way.

assay: qHTS assay for measurement of the activity of small molecule inhibitors on Zika virus induced Caspase-3 activity in human iPSC derived neural progenitor cells (hNPCs) (AID 1224857); settings: hNPCs ZIKV-induced caspase-3/7, Caspase-Glo luminescence, 6 h; series mostly up to 45.7 µM; activity change, negative = inhibition: at the top concentration; further: nearly all actives have a fitted effect of over 65% in size
Source text: National Center for Advancing Translational Sciences [NCATS]
Johns Hopkins University School of Medicine
Increase in the Caspase-3 activity indicates an activation of apoptosis cell death pathway caused by Zika virus infection in certain types of neuronal cells including human neural progenitor cells (hNPCs), astrocytes, and astrocytoma cell line (SNB-19). This cell-based caspase-3 activity assay measures the increased caspase-3 activity in the human iPSC derived neural progenitor cells (hNPCs) after a 6-hour Zika virus infection with a luminescence readout. A decrease in the luminescence signal in this assay by small molecule treatment indicates an inhibitory effect of that small molecule on the Zika virus induced caspase-3 activity that may correlate with its effect on reduction of Zika virus caused cell death.
The medium for hNPCs consists of DMEM/F12, N2 supplement (ThermoFisher, Cat.# 17502048), NEAA (ThermoFisher, Cat. # 11140050), 2 ug/ml heparin, 2 uM cyclopamine, and B27 (ThermoFisher, Cat. # 17504044). A Caspase-Glo 3/7 assay kit (catalog number G8092; Promega, Madison, WI) was used to detect caspase-3 activity induced by Zika virus infection in human cells. The reagent mixture was reconstituted as described in the protocol from the manufacturer. Polystyrene tissue culture treated and PDL coated white plates were obtained from Greiner Bio-One (Monroe, NC). Cells were seeded in 384- or 1536-well assay plates and cultured at 37 C with 5% CO2 for 16 to 20 hours. The typical cell seeding density in the 1536-well plate assay is 350 cells/well in 3 ul medium for hNPCs in tissue culture treated plates. Compounds were added to cells and incubated for one hour before addition of ZIKV solution to cells (2 FFU/cell). After incubation at 37 C with 5% CO2 for 6 hours, the reagent mixture of Caspase-Glo 3/7 assay kit was added to each well, followed by incubation at room temperature for 30 minutes. The luminescence intensity of the assay plates was measured using a ViewLux plate reader (PerkinElmer). Data were normalized by using the cell-containing wells without ZIKV as a negative control (0% induction of caspase 3/7 activity) and wells containing ZIKV infected cells (Caspase-3 activity induced) as a positive control (100% induction of caspase 3 activity). The percentage inhibitions of the increased Caspase-3 activity by small molecule inhibitors were then calculated.

| Compound | activity change, negative = inhibition |
| --- | --- |
| Cc1cccc(N(C)C(=S)Oc2ccc3c(c2)CCC3)c1 | -7.34% |
| CCCOc1ccc2c(c1)CC[C@@H]1[C@@H]2CC[C@]2(C)C(OC)CC[C@@H]12 (stereo not given in full) | 8.24% |
| CCCc1ncc(C(=O)O)s1 | -8.88% |
| COC(=O)c1cc(Cl)c(NC(C)=O)cc1OC | -0.281% |
| CCO[C@H](Cc1ccc(OCCc2ccc(OS(C)(=O)=O)cc2)cc1)C(=O)O | -7.08% |
| O=C(CS(=O)Cc1ccco1)NC/C=C\COc1cc(CN2CCCCC2)ccn1 (stereo not given) | -2.1% |
| CN1C(=O)CC(C)(c2ccccc2)C1=O (stereo not given) | 0.303% |
| CC(C)(C)C1CCC(CC2=C(O)c3ccccc3C(=O)C2=O)CC1 (stereo not given) | 9.48% |
| CCN1CCN(c2cc(-c3ccc(F)cc3)c3c(n2)CCCCCC3)CC1 | 71.7% [at 20.5 µM] |
| CCOC(=O)c1ccc(O)c(O)c1 | 8.85% |
| C[C@H]1NCc2cc(-c3ccc4c(=O)c(C(=O)O)cn(C5CC5)c4c3OC(F)F)ccc21 | -3.09% [at 20.5 µM] |
| C[C@H](CN1CCCC1)C(=O)c1ccc(C(F)(F)F)cc1 | 0.548% |
| COc1c(N2C[C@@H]3CCCN[C@@H]3C2)c(F)cc2c(=O)c(C(=O)O)cn(C3CC3)c12 | -4.78% |
| CCCCCCCCCCCC[N+](C)(C)Cc1ccccc1 | 53% |
| CCCC(CCC)(C(=O)OCC)C(=O)OCC | -18.5% |
| O=C(CCCCC(=O)Nc1c(I)cc(I)c(C(=O)O)c1I)Nc1c(I)cc(I)c(C(=O)O)c1I | -10.9% |
| C[C@H]1C[C@H]2[C@@H]3CCC4=CC(=O)C=C[C@]4(C)[C@H]3C(=O)C[C@]2(C)[C@@]1(O)C(=O)CO | -3.06% |
| O=C1[C@@H]2[C@H]3CC[C@H](C3)[C@@H]2C(=O)N1CCCCN1CCN(c2ncccn2)CC1 | -8.06% |
| CCCCNc1ccc(C(=O)OCCN(CC)CC)cc1 | 7.56% |
| O=C(Nc1ccc(S(=O)(=O)N2CCOCC2)cc1)c1cc(Cl)ccc1NS(=O)(=O)c1ccc(Cl)s1 | -7.03% |

| Compound | activity change, negative = inhibition |
| --- | --- |
| CC(=O)OCC(=O)[C@@]1(O)[C@H](OC(C)=O)C[C@H]2[C@@H]3CCC4=CC(=O)C=C[C@]4(C)[C@@]3(F)[C@@H](O)C[C@@]21C | -16% |
| CCCCN(CCCC)C(C(N)=O)c1ccc(OC)cc1 (stereo not given) | -8.68% |
| C=C(C)C(=O)OCC(O)CO (stereo not given) | -2.99% |
| C=CCNc1nc(NCC=C)nc(N2CCN(C(c3ccc(F)cc3)c3ccc(F)cc3)CC2)n1 | 5.66% |
| Nc1cccc2c(N)cccc12 | -2.48% [at 92.8 µM] |
| Cn1cnc2c(NCc3ccccc3)nc(NCCO)nc21 | 29.6% |
| CCCC(=O)Nc1ccc(O)c(C(C)=O)c1 | 5.67% |
| O=C1OC2(c3ccccc31)c1cc(I)c(O)c(I)c1Oc1c2cc(I)c(O)c1I | -12.6% |
| O=C(CCCl)NCc1ccccc1 | -2.26% |
| Fc1ccc(C(c2ccc(F)cc2)N2CCNCC2)cc1 | 3.92% |
| O=C1CCCc2c(O)cccc21 | -1.94% |
| COC(=O)/C=C\C(=O)OC | 1.84% |
| CCOC(=O)C(=O)CCCCCCl | 1.13% |
| CCCCOC(=O)CCCCCCCCC(=O)OCCCC | 13% |
| O=C(O)Cc1ccccc1Oc1ccc(Cl)cc1Cl | 6.01% |
| Nc1ncnc2n[nH]c(Nc3ccc(F)cc3)c12 | 6.17% |
| CCCCCC1Nc2cc(C(F)(F)F)c(S(N)(=O)=O)cc2S(=O)(=O)N1 (stereo not given) | -4.01% |
| CCCCC(=O)OCC(=O)[C@H]1[C@H](C)C[C@H]2[C@@H]3C[C@H](F)C4=CC(=O)C=C[C@]4(C)[C@@]3(F)[C@@H](O)C[C@@]21C | 29.7% |
| CC(C)C(=O)Nc1cccc(C2CN3CCSC3=N2)c1 (stereo not given) | -3.03% |
| O=C1CC2(CCCC2)CC(=O)N1CCNCC1COc2ccccc2O1 (stereo not given) | 20% |
